# Assay results: PubChem BioAssay (NCI)
# This is part of a sample that, as a whole, favours compounds with a hit. Of some 83,000 tested, about 20% had one in any assay.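 Compound tested at a single concentration for 48 hours in 96-well plates; a percent growth value below 10 was scored as active.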 Values without a mark were called inactive. The source made the active and inactive calls.
# Tested on: OVCAR-5 ovarian
# Test: NCI-60 one-dose screen, 48 h (100 = growth as untreated, 0 = no growth, -100 = all killed)
# Details: 10 µM unless noted
row,SMILES,growth
1,COc1cc2c(c(OC)c1OC)C(=O)/C(=C/c1cc(C)c(O)c(C)c1)S2,65.2%
2,COc1cc(CNC(=O)/C=C/C=C/c2ccc3c(c2)OCO3)ccc1OCc1cn(-c2ccc(Cl)c(Cl)c2)nn1,-19.8% (active)
3,COc1ccccc1C(=O)NC(=S)Nc1ccc(-c2nc3ccccc3[nH]2)cc1,90.5%
4,O=C(/C=C/C12c3ccccc3C(c3ccccc31)C1C(=O)N(c3ccccc3)C(=O)C12)c1ccc(Cl)cc1 (configuration not stated),8.5% (active)
5,COc1cc(NC(=O)c2cccc(-c3cc(=O)c4c(O)c(OC)c(OC)cc4o3)c2)cc(OC)c1OC,77.4%
6,Nc1c(C(=O)c2ccc(Cl)s2)sc2nc3c(cc12)CCCC3,137%
7,N#Cc1c(-c2ccccc2)nc(SCC2CO2)nc1N1CCOCC1 (configuration not stated),60.8%
8,CCCCN(CCCC)CCCn1c(=O)c2sc3ncccc3c2n2nnc(-c3ccccc3)c12,97.1%
9,CC1(C)CC(=O)c2c(ccc(C(=O)C[C@H](N)CO)c2N)O1,64.2%
10,COc1ccc(NC(=O)c2cccc(-c3cc(=O)c4c(O)c(OC)c(OC)cc4o3)c2)cc1,97.5%
11,CCn1c(Sc2nnc(NC(C)=O)s2)nc2c1c(=O)n(C)c(=O)n2C,90.3%
12,COc1cc(NC(=O)c2cccc(-c3cc(=O)c4c(OC)c(OC)c(OC)cc4o3)c2)cc(OC)c1OC,86%
13,CN(C)CN1CCN(c2ccc3nc(-c4ccc5nc(-c6ccc(C(F)(F)F)cc6)[nH]c5c4)[nH]c3c2)CC1,114%
14,COc1ccc(C2CC(c3ccc4ccccc4c3)=NN2c2nc(O)c(C3=c4cc(Cl)ccc4=NC3=O)s2)cc1 (configuration not stated),-7.92% (active)
15,NS(=O)(=O)c1cnccc1-n1ccc(=O)c(S(N)(=O)=O)c1,89.7%
16,O=C(/C=C/C12c3ccccc3C(c3ccccc31)C1C(=O)N(c3ccc(Cl)cc3)C(=O)C12)c1ccccn1 (configuration not stated),-43.3% (active)
17,O=C1CC(c2ccc3c(c2)OCO3)Nc2cc3c(cc21)OCO3 (configuration not stated),44.7%
18,C=CCOc1cccc(/C=C2\SC(=Nc3ccc(O)cc3)NC2=O)c1,27.9%
19,Cc1cc(-c2ccc(N(C)C)cc2)c2sc(=O)[nH]c2n1,85%

row,SMILES,growth
1,O=C1NC(=S)S/C1=C\N1N=C(c2ccc(Cl)cc2)CC1c1ccc(F)cc1 (configuration not stated),94.7%
2,COc1ccccc1NC(=O)Nc1ccc(-c2nc3ccccc3o2)cc1,104%
3,O=C(c1ccccc1)c1ccc(N2C(=O)C3C4c5ccccc5C(/C=C/C(=O)c5ccccn5)(c5ccccc54)C3C2=O)cc1 (configuration not stated),29.9%
4,Cc1ccc2c(n1)C(=O)C(Oc1ccc(F)cc1)=CC2=O,111%
5,COc1cc2ccccc2cc1C(=O)NC(=S)Nc1ccc(-c2nc3ccccc3[nH]2)cc1,103%
6,COc1cc2c(O)n(CCCn3ccnc3)c3c4cnc5cccc(c(=O)c3c2cc1OC)c54,83.1%
7,Cc1nn(-c2ccccc2)c2c1C(c1ccc([N+](=O)[O-])cc1)C(C#N)=C(N)O2 (configuration not stated),106%
8,Cc1ccc(S(=O)(=O)N(CC[C@@H]2C[C@H]2c2cc3ccccc3o2)C(=O)NC2CCCCC2)cc1,95.7%
9,N#Cc1c(NC(=O)c2ccc(Br)cc2)sc2c1CCCC2,55.7%
10,COc1cc(C(=O)Nc2cc(O)c(CC=C(C)C)c(O)c2)cc2c1O[C@]1(C)CC[C@@H](O)C(C)(C)[C@H]1C2,53%
11,COc1cc(-c2cccc([N+](=O)[O-])c2)c(-c2nc(-c3ccccc3)c(-c3ccccc3)n2C2CC2)cc1OC,87.3%
12,O=c1[nH]c(NCc2nnnn2-c2ccc(Br)cc2)nc2sc3c(c12)CCCC3,100%
13,CN(C)CCOC(=O)Nc1ccc(Cl)cc1,109%
14,O=C(NC(=S)Nc1ccc(-c2nc3ccccc3[nH]2)cc1)c1ccc2ccccc2c1,56.5%
15,O=c1ccn(C2OC(F)(CO)C(O)C2F)c(=O)[nH]1 (configuration not stated),103%
16,Cc1ccc(NC(=O)C(Cl)Cl)cc1,98.5%
17,CCCCN1CCN(c2ccc3nc(-c4ccc5nc(-c6cc(OC)c(OC)c(OC)c6)[nH]c5c4)[nH]c3c2)CC1,117%
18,CCCCCCCCn1cc(C2=C(c3coc4ccc(OC)cc34)C(=O)NC2=O)c2ccccc21,90.8%
